Experimental findings from PubChem BioAssay AID868 (SRMLSC, 2007) are described below.

Molecules are shown by their SMILES. Among all 190,000 compounds or so, about 3,500 (1.8%) were called active. The sample as a whole holds a higher share of actives than the screen did. Values without a mark were called inactive.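 The calls were made as follows: active = inhibition above a set limit, 3 SD over mean compound inhibition (cut at about 8.4% in these data); inactive = the rest.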

The assay in a line: inhibitors of the yeast RAM network, primary screen, dse1pr::URA3 reporter, 5-FOA selection (AID 868).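 Also: 0% = DMSO-only wells with no growth and 100% = 10 µM 1-NA-PP1 full growth.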 The following applies: S. cerevisiae dse1pr::URA3 reporter, 5-FOA growth OD615, 2 d; at 50 µM; hits give high values; analog-sensitive cbk1-as2 kinase mutant strain.
On to `COC(=O)Cc1csc(Nc2c(C)n(C)n(-c3ccccc3)c2=O)n1`, for which the inhibition (as a rule, the drop in the measured response relative to a control, in per cent) was 1.09%.

In the case of `O=C(CN1CCN(S(=O)(=O)c2ccc(Br)cc2)CC1)Nc1ccccc1C(=O)c1ccccc1`, the inhibition was 3.25%.

For `COc1ccc(C(=O)NNS(=O)(=O)c2ccc(C)cc2)cc1`, the inhibition was 1.12%.

In the case of `O=C(NCc1ccccc1)C1=C[C@@H](C2CCCCC2)C[C@@H](OCc2ccc(CO)cc2)O1`, the inhibition was 16.7% (active).

Regarding `CCCCNC(=O)c1c[nH]c2ccc(S(=O)(=O)Nc3ccc(OCC)cc3)cc2c1=O`, the inhibition was 5.33%.

Turning to `O=C(O)c1ccc(NC(=O)c2cn(-c3ccccc3)nc2-c2ccc(Cl)cc2)cc1`, the inhibition was 6.63%.

As for `CCC(C)(C)n1nnnc1C(c1cccs1)N1CCN(Cc2ccccc2)CC1` (centres undefined), the inhibition was 0.11%.

With `O=C1/C(=C/c2cccs2)CCC1C1CCCC1` (centres undefined), the inhibition is 2.26%.

Take `COC(=O)c1sccc1NC(=O)c1csc2c1CCCC2`: the inhibition was 12% (active).

`CCOc1cc(NC(=O)c2ccccn2)c(OCC)cc1NC(=O)c1ccc(OC)cc1`: the inhibition was 10.6% (active).

`CCN1CCN(C(=O)CN(C)S(=O)(=O)c2ccc3ccccc3c2)CC1`: the inhibition was 1.12%.

Regarding `O=C(CSc1ccc([N+](=O)[O-])cn1)Nc1ccc(N2CCOCC2)cc1`, the inhibition was 2.94%.

`CC(C)(C)N(Cc1ccccc1)C(=O)COC(=O)CCc1c[nH]c2ccccc12`: the inhibition is 10.3% (active).

For `COc1ccc(Cl)cc1NC(=O)CNc1ccccc1F`, the inhibition was -1.15%.

Regarding `COc1cc(CN2CCN(Cc3ccc(C)cc3)CC2)c([N+](=O)[O-])cc1OC`, the inhibition is -0.12%.

As for `O=C(NC(=S)Nc1ccc(S(=O)(=O)N2CCOCC2)cc1)c1ccccc1[N+](=O)[O-]`, the inhibition is 3.57%.

Turning to `COc1cccc(-c2nc3cc(C)ccc3o2)c1`, the inhibition was 2.42%.

Consider `COc1cccc(C2CC(c3ccccc3)=NN2S(=O)(=O)c2ccccc2)c1OC` (centres undefined), for which the inhibition was 2.56%.

In the case of `N#Cc1nc(Cc2ccccc2)oc1NCCc1ccccc1`, the inhibition was 2.28%.

`Cc1cccc(N2C(=O)C3C(c4ccccc4)OC4(C(=O)c5ccccc5C4=O)C3C2=O)c1` (centres undefined): the inhibition is 10.5% (active).

For `CC(NC(=O)COC(=O)c1ccc(Cl)cc1O)c1ccc(F)cc1` (centres undefined), the inhibition was 3.6%.

Consider `N#Cc1c(-c2ccc(F)cc2)nc(-c2ccccc2)[nH]c1=O`, for which the inhibition is 1.19%.

With `Cc1ccc(S(=O)(=O)N2CCOCC2)cc1C(=O)OC1CCCCC1=O` (centres undefined), the inhibition is 0.38%.

As for `Cc1c(NS(=O)(=O)c2ccc(NC3CCCC3)c([N+](=O)[O-])c2)c(=O)n(-c2ccccc2)n1C`, the inhibition was 4.03%.

Regarding `CCn1c(COc2ccccc2)nnc1SCC(=O)NCc1ccco1`, the inhibition was 0.66%.

As for `COc1cc(N2CCCC2)c(OC)cc1/C=C(/C#N)c1cccc(Br)c1`, the inhibition was 8.59% (active).

Take `C=CCc1ccccc1OCC(=O)N/N=C/c1ccccc1OCC`: the inhibition was 12.4% (active).

As for `COc1cc(CN(C)Cc2nc3cc(C(F)(F)F)ccc3c(=O)[nH]2)ccc1OC(F)F`, the inhibition is 2.67%.

As for `Cc1ccc(NC(=O)CN2CCCCC2)c2c1CC(C)(C)O2`, the inhibition is 0.63%.

`Cc1ccc(-c2noc(CSc3nnc(-c4ccncc4)n3-c3ccc(F)cc3)n2)cc1`: the inhibition was 2.42%.

On to `Cc1ccc(NC(=O)CN(C)CC(=O)Nc2cccc(F)c2)cc1[N+](=O)[O-]`, for which the inhibition was 1.7%.

`CN(C)c1ccc(C2Nc3ccccc3C(=O)N2NS(=O)(=O)c2ccccc2)cc1` (centres undefined): the inhibition is 1.39%.

`COc1cc(C(=O)Nc2cc(C(F)(F)F)ccc2N2CCOCC2)ccc1O`: the inhibition was 0.55%.

With `CCn1cc(C(=O)N/N=C(/C)c2ccc(F)cc2)c(=O)c2cc(F)c(N3CCCC3)cc21`, the inhibition is 0.79%.

Consider `COc1ccc(C(=O)/C=C/Nc2ccccn2)cc1`, for which the inhibition is 2.71%.

Take `COc1ccc(N2CCN(C(C)=C3C(=O)c4ccccc4C3=O)CC2)cc1`: the inhibition is -1.52%.

Take `COc1ccc(NS(=O)(=O)c2ccc(NC(=O)c3ccc(N(C)S(C)(=O)=O)cc3)cc2)cc1`: the inhibition is 4.92%.

Regarding `COc1ccc(-c2cc(C(F)(F)F)nc(SCCC(=O)NCc3ccco3)n2)cc1`, the inhibition is 8.41% (active).

On to `Cc1ccc(SCC(=O)Nc2ccc3c(c2)OCCO3)cc1`, for which the inhibition is 0.6%.

With `O=C(C(=O)N1CCc2ccccc2C1)N1CCc2ccccc2C1`, the inhibition was -0.82%.

`O=C(Oc1cccc(O)c1)C1CCCCC1`: the inhibition is -0.74%.

On to `O=C(NC(=S)Nc1cccc(-c2ccc(CO)o2)c1)c1cccs1`, for which the inhibition is 9.61% (active).

As to `COC(=O)Nc1sc2nc(C)cc(C)c2c1-n1cccc1`, the inhibition was 0.22%.

Turning to `COCC(C)n1c(C)cc(C(=O)COc2ccc(C)nc2[N+](=O)[O-])c1C` (centres undefined), the inhibition was 1.49%.

For the compound `Cn1cc(/C=C/C(=O)N2CCCC(C(=O)c3ccc(C(F)(F)F)cc3)C2)cn1` (centres undefined), the inhibition was -1.92%.

Turning to `CN(C)C(CNC(=O)Cc1ccc([N+](=O)[O-])cc1)c1ccccc1` (centres undefined), the inhibition is -0.62%.

`CCc1ccc(C(=O)OCC(=O)Nc2cccc(S(=O)(=O)NC3=NCCCCC3)c2)cc1`: the inhibition was 0.26%.

Regarding `COC(=O)c1cc2nc(-c3ccccc3)cc(C(F)(F)F)n2n1`, the inhibition is 4.75%.

`CCOC(=O)c1cc2occc2n1CC(=O)NC1CCC(C)CC1` (centres undefined): the inhibition is 1.74%.

With `O=C(Nc1nnc(SCc2ccc(Cl)cc2Cl)s1)C1COc2ccccc2O1` (centres undefined), the inhibition was 4.44%.

On to `CCn1c(COc2ccc(OC)cc2)nnc1SCC(=O)Nc1cc(OC)ccc1OC`, for which the inhibition is 0.11%.

For `CC(C)(C)C(=O)N(Cc1ccccc1)c1ccccn1`, the inhibition was -0.12%.

For `CSc1c(SCc2ccccc2)cnn(Cc2ccccc2)c1=O`, the inhibition is 1.14%.

Turning to `COC(=O)c1cc2occc2n1Cc1nc(-c2ccccc2C)oc1C`, the inhibition was 10.4% (active).

Take `Cc1ccc(S(=O)(=O)Nc2nc(C)cc(-n3nc(C)cc3C)n2)cc1`: the inhibition was 2.7%.

Regarding `Cc1ccc(-n2c(SCC(=O)N/N=C/C=C/c3ccccc3[N+](=O)[O-])nc3ccccc3c2=O)cc1`, the inhibition was 10.3% (active).

Turning to `O=C(OCC(=O)c1cccs1)C1=COCCO1`, the inhibition is 0.33%.

In the case of `COc1ccc(-c2noc(-c3cccc(OC)c3OC)n2)cc1OC`, the inhibition is 8.94% (active).

With `Cc1cc(C)c(NC(=S)N2CCCC2C(=O)O)c(C)c1` (centres undefined), the inhibition was -0.25%.

`COc1ccccc1CNC(=O)CCCn1c(=O)c2ccccc2n(CC(=O)NC2CCCC2)c1=O`: the inhibition was 1.5%.

On to `Cc1cccc(C(=O)OCC(=O)Nc2sc3c(c2C#N)CCC3)c1`, for which the inhibition is 3.27%.

For `COc1ccc(C2CC(c3cccs3)=NN2c2nc(C)c(C(C)=O)s2)cc1OC` (centres undefined), the inhibition is 9.6% (active).

As for `CCc1cccc2c(=O)c(C(=O)NCCCOC)c[nH]c12`, the inhibition is 3.16%.

As for `CC(O)C(NS(=O)(=O)c1ccc(Cl)cc1)C(=O)OCc1cc([N+](=O)[O-])cc2c1OCOC2` (centres undefined), the inhibition is 14.1% (active).
